Laboratory results published in PubChem BioAssay.
A number with no mark means an inactive call. The source made the active and inactive calls.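 The calls were made as follows, unless noted: active = inhibition at or above 50% at 10 µM; inactive = inhibition below 50%.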

Test: inhibitors of Sendai virus-induced IRF3 signaling, primary screen, TLR/RLR signaling modifier project, cell-based, Sendai virus stimulus, luciferase, 10K MLSCN set (AID 602276);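 also: firefly luciferase from ISG56 promoter only with Renilla not read in this screen; 0% = Sendai virus plus DMSO and 100% = medium plus DMSO without virus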
Settings: HEK293 RL24 IRF3 luciferase reporter, at 10 µM, hits give high values
Work on `COc1cccc2cc(C(=O)Nc3cccnc3N3CCOCC3)c(=O)oc12` yielded an inhibition of 10.7%. With `CN(c1ccccc1)S(=O)(=O)c1cc(C(=O)N2CCN(c3ccccn3)CC2)ccc1Cl` the inhibition was 15.7%. In the case of `COc1cc(OC)c(C(=O)Nc2ccc(N(C)C)cc2)cc1OC`, the inhibition is reported as -79.1%. `Cc1ccc(C(=O)C2COC(=O)C2)cc1` (stereo not given) showed an inhibition of 18.7%. For `COc1cccc(CNc2cccc3cccnc23)c1O`, the inhibition was 13%. Work on `O=c1c2cn[nH]c2nc(SCc2ccc3c(c2)OCCO3)n1-c1ccccc1` yielded an inhibition of 7.97%. `CCOC(=O)c1cc(-c2ccc(Cl)s2)nc2c1c(C)nn2C` gave an inhibition of 8.23%. `Cc1ccc(-c2ccc(/C=N/n3cnnc3)o2)cc1Cl` gave an inhibition of 3.11%. For `Cc1cc(C)nc(N2CCC(C(=O)NCc3cccc(C(F)(F)F)c3)CC2)n1`, the inhibition was 11.9%. Work on `O=C(CN1C(=O)COc2ccccc21)NCCCN1CCc2ccccc2C1` yielded an inhibition of 11.3%. `O=C(CCn1c(=O)sc2ccccc21)NC1=NCCS1` gave an inhibition of -9.67%. With `Cc1ccccc1NC(=O)N1C2CCCC1CC(NC(=O)C1CC1)C2` (stereo not given) the inhibition was 16.2%. In the case of `C=C(C)CSc1nnc(-c2cccc(S(=O)(=O)N(C)C)c2)n1-c1cc(OC)ccc1OC`, the inhibition is reported as 18.8%. `C=CCn1c(=O)/c(=C/c2ccc(O)cc2)s/c1=C(/C#N)c1nnc2n1CCCCC2` gave an inhibition of 17.7%. In the case of `O=C(CSc1nnnn1Cc1ccccc1)Nc1ccc2c(c1)OCO2`, the inhibition is reported as 1.63%. Work on `CNC(=O)c1c(O)c2cccc3c2n(c1=O)CC3` yielded an inhibition of 1.98%. Work on `Cc1oc(-c2ccccc2)cc1C(N)=O` yielded an inhibition of 15.1%. For `Cc1cccc(-n2nnc(C(=O)NCc3ccccc3)c2N)c1`, the inhibition was 9.81%. `COC(=O)c1[nH]c(C)c(/C(O)=C2\C(=O)C(=O)N(CCCN3CCOCC3)C2c2ccccn2)c1C` (stereo not given) gave an inhibition of 12.3%. Work on `Cc1noc(C)c1C(=O)OCC(=O)Nc1ccccc1C(=O)NC(C)c1ccccc1` (stereo not given) yielded an inhibition of 9.57%. Work on `Cn1c(SC/C=C/c2ccccc2)nnc1-c1cnccn1` yielded an inhibition of -12.1%. `O=C(CN1C(=O)NC2(CCCCCC2)C1=O)N1CCC(Cc2ccccc2)CC1` gave an inhibition of 0.617%. `CCOC(=O)c1c(NC(=O)CSc2nnc(-c3ccc(OC)cc3)o2)sc2c1CCC2` gave an inhibition of 0.872%. `Cn1nnnc1SCC(=O)Nc1ccccc1C(=O)NCc1ccccc1` gave an inhibition of -6.6%. Compound `Cc1ccc(NC(=O)CSc2nnc(NC(=O)CN3CCOCC3)s2)cc1` has an inhibition of 12.7%. Compound `O=C(NCc1ccc(F)cc1)c1cc(-c2ccco2)on1` has an inhibition of -17.1%. With `COC(=O)CCN1CCC(C(N)=O)CC1` the inhibition was 1.78%. For `COc1cccc(OC)c1C(=O)N1CCOCC1`, the inhibition was 17.5%. `CCOC(=O)CSc1nc(C)c(C(=O)OCC)s1` gave an inhibition of 7.74%. In the case of `CCC(=O)Nc1ccc(F)c(Cl)c1`, the inhibition is reported as 21.2%. Work on `N#CCc1nc(CSc2nc3ccccc3s2)cs1` yielded an inhibition of -24.2%. Compound `CS(=O)(=O)Nc1ccc(S(=O)(=O)Nc2nccs2)cc1` has an inhibition of 9.08%. With `CC(C)CNC(=O)c1ccccc1NC(=O)CN(c1ccc2c(c1)OCCO2)S(C)(=O)=O` the inhibition was 0.301%. For `CCOC(=O)c1[nH]cc(-c2ccccc2)c1N1CCOCC1`, the inhibition was 4.95%. For `CCn1c(=O)cc(SCC(=O)NCC2CCCO2)c2ccccc21` (stereo not given), the inhibition was 18.5%. For `O=C(c1ccco1)N1CCN(CC(=O)N(C2CCCCC2)C2CCS(=O)(=O)C2)CC1` (stereo not given), the inhibition was 7.31%. In the case of `CCCn1c(NCc2cc(C)ccc2O)nc2ccccc21`, the inhibition is reported as 18.7%. Work on `CCC(C)c1ccc(NC(=O)C2CC2)cc1` (stereo not given) yielded an inhibition of -20.4%. For `COc1ccccc1-n1c(C)nnc1SCC(N)=O`, the inhibition was 17.4%. `Cn1c(=O)oc2cc(S(=O)(=O)N3CCC(C(=O)Nc4ccc(OC(F)(F)F)cc4)CC3)ccc21` gave an inhibition of 12.1%.

Test: inhibitors of poly I:C-induced TLR3 signaling, primary screen, cell-based, poly I:C stimulus, luciferase, 10K MLSCN set (AID 602277;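 active = inhibition of the reporter signal at or above 50%; inactive = inhibition below 50%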)
Settings: HEK293-TLR3 RL24 IRF3 luciferase reporter, at 10 µM, hits give high values
For `COc1cccc2cc(C(=O)Nc3cccnc3N3CCOCC3)c(=O)oc12`, the inhibition was 4.05%. Compound `CN(c1ccccc1)S(=O)(=O)c1cc(C(=O)N2CCN(c3ccccn3)CC2)ccc1Cl` has an inhibition of 13.1%. With `COc1cc(OC)c(C(=O)Nc2ccc(N(C)C)cc2)cc1OC` the inhibition was 99.1% (active). Work on `Cc1ccc(C(=O)C2COC(=O)C2)cc1` (stereo not given) yielded an inhibition of 0.799%. With `COc1cccc(CNc2cccc3cccnc23)c1O` the inhibition was 8.77%. Compound `O=c1c2cn[nH]c2nc(SCc2ccc3c(c2)OCCO3)n1-c1ccccc1` has an inhibition of 9.23%. Work on `CCOC(=O)c1cc(-c2ccc(Cl)s2)nc2c1c(C)nn2C` yielded an inhibition of -18.9%. `Cc1ccc(-c2ccc(/C=N/n3cnnc3)o2)cc1Cl` gave an inhibition of -7.7%. `Cc1cc(C)nc(N2CCC(C(=O)NCc3cccc(C(F)(F)F)c3)CC2)n1` showed an inhibition of 14%. `O=C(CN1C(=O)COc2ccccc21)NCCCN1CCc2ccccc2C1` gave an inhibition of 33.1%. With `O=C(CCn1c(=O)sc2ccccc21)NC1=NCCS1` the inhibition was -5.87%. `Cc1ccccc1NC(=O)N1C2CCCC1CC(NC(=O)C1CC1)C2` (stereo not given) showed an inhibition of 16.2%. For `C=C(C)CSc1nnc(-c2cccc(S(=O)(=O)N(C)C)c2)n1-c1cc(OC)ccc1OC`, the inhibition was 34.6%. With `C=CCn1c(=O)/c(=C/c2ccc(O)cc2)s/c1=C(/C#N)c1nnc2n1CCCCC2` the inhibition was -30%. Work on `O=C(CSc1nnnn1Cc1ccccc1)Nc1ccc2c(c1)OCO2` yielded an inhibition of 2.13%. In the case of `CNC(=O)c1c(O)c2cccc3c2n(c1=O)CC3`, the inhibition is reported as -8.91%. With `Cc1oc(-c2ccccc2)cc1C(N)=O` the inhibition was 3.48%. `Cc1cccc(-n2nnc(C(=O)NCc3ccccc3)c2N)c1` gave an inhibition of 9.19%. With `COC(=O)c1[nH]c(C)c(/C(O)=C2\C(=O)C(=O)N(CCCN3CCOCC3)C2c2ccccn2)c1C` (stereo not given) the inhibition was 9.49%. With `Cc1noc(C)c1C(=O)OCC(=O)Nc1ccccc1C(=O)NC(C)c1ccccc1` (stereo not given) the inhibition was 7.74%. For `Cn1c(SC/C=C/c2ccccc2)nnc1-c1cnccn1`, the inhibition was -35%. Work on `O=C(CN1C(=O)NC2(CCCCCC2)C1=O)N1CCC(Cc2ccccc2)CC1` yielded an inhibition of 15.9%. Compound `CCOC(=O)c1c(NC(=O)CSc2nnc(-c3ccc(OC)cc3)o2)sc2c1CCC2` has an inhibition of 5.8%. In the case of `Cn1nnnc1SCC(=O)Nc1ccccc1C(=O)NCc1ccccc1`, the inhibition is reported as -17.1%. With `Cc1ccc(NC(=O)CSc2nnc(NC(=O)CN3CCOCC3)s2)cc1` the inhibition was 22.7%. `O=C(NCc1ccc(F)cc1)c1cc(-c2ccco2)on1` showed an inhibition of -42.6%. Work on `COC(=O)CCN1CCC(C(N)=O)CC1` yielded an inhibition of 6.83%. With `COc1cccc(OC)c1C(=O)N1CCOCC1` the inhibition was 25.3%. Compound `CCOC(=O)CSc1nc(C)c(C(=O)OCC)s1` has an inhibition of 15.6%. Work on `CCC(=O)Nc1ccc(F)c(Cl)c1` yielded an inhibition of 13.9%. For `N#CCc1nc(CSc2nc3ccccc3s2)cs1`, the inhibition was -87.8%. In the case of `CS(=O)(=O)Nc1ccc(S(=O)(=O)Nc2nccs2)cc1`, the inhibition is reported as 14.5%. `CC(C)CNC(=O)c1ccccc1NC(=O)CN(c1ccc2c(c1)OCCO2)S(C)(=O)=O` gave an inhibition of 0.167%. Compound `CCOC(=O)c1[nH]cc(-c2ccccc2)c1N1CCOCC1` has an inhibition of 15.7%. `CCn1c(=O)cc(SCC(=O)NCC2CCCO2)c2ccccc21` (stereo not given) gave an inhibition of 34.6%. `O=C(c1ccco1)N1CCN(CC(=O)N(C2CCCCC2)C2CCS(=O)(=O)C2)CC1` (stereo not given) gave an inhibition of 12.1%. `CCCn1c(NCc2cc(C)ccc2O)nc2ccccc21` showed an inhibition of 19.5%. `CCC(C)c1ccc(NC(=O)C2CC2)cc1` (stereo not given) showed an inhibition of -80.1%. In the case of `COc1ccccc1-n1c(C)nnc1SCC(N)=O`, the inhibition is reported as 22.3%. `Cn1c(=O)oc2cc(S(=O)(=O)N3CCC(C(=O)Nc4ccc(OC(F)(F)F)cc4)CC3)ccc21` showed an inhibition of 17%.
